According to PubChem BioAssay (Tox21):
Activity calls are given as the source filed them. A call without a number means that no potency is given here. The call rests on the fitted dose curve; in most records, active means well fitted curve in the direction sought with a large enough effect in the repeat runs; inconclusive means weak or mixed curves; inactive means flat fitted curve, though single readings scatter. Non-standard residues stand in square brackets, D forms with d. Residues, ends and D or L forms follow the SMILES beside them. Orn = NCCC[C@H](N)C(=O)O

experiment: qHTS assay to test for compound auto fluorescence at 460 nm (blue) in HepG2 cell free culture (AID 720685); conditions: Cell-free culture medium, blue autofluorescence 405/460 nm; series mostly up to 46 µM
Text: U.S. Tox21 Program National Center for Advancing Translational Sciences [NCATS] NIH Chemical Genomics Center [NCGC] U.S. Environmental Protection Agency [EPA] National Institutes of Environmental Health Sciences [NIEHS] National Toxicology Program [NTP] U.S. Food and Drug Administration [FDA] Tox21 Assay Overview: Compound auto fluorescence often interferes with screening of the compound library against various biological targets and signaling pathways. Some of these compounds may have fluorophoric properties. Such properties may interfere with the assay outputs resulting in false positives and/or negatives. To decrease such complications and ensure the compound activities are relevant in terms of biological response, the Tox21 10K compound library was screened for auto fluorescence. From the fluorophores used as reporter signals in our screening assays, the auto fluorescence equivalencies of compounds against three fluorophores have been evaluated: Triamterene, Fluorescein and Rose Bengal sodium for blue, green and red fluorescence, respectively. The fluorescence intensities were measured using Excitation/Emission wavelengths at 405/460nm, 485/535nm and 540/590nm for blue, green and red labels, respectively. This assay includes the blue fluorescence data.
Tox21 Assay Protocol Summary: 5 uL of culture medium (MEM containing 10% FBS) per well was dispensed into black wall/clear bottom 1536-well plates using a Multidrop Combi Dispenser (ThermoFisher Scientific, Waltham, MA). After 23 nL compound or DMSO vehicle was transferred into assay plate by a pintool work station (Kalypsys, San Diego, CA), fluorescence intensities in the assay plates were measured by an Envision (PerkinElmer, Shelton, CT) plate reader using three labels for measuring blue, green and red fluorescence at […] 460, 535 and 590nm respectively.

Row | SMILES | Potency
1 | O=C[C@H](O)[C@@H](O)[C@@H](O)[C@H](O)CO | inactive
2 | O=S(=O)(O)CC(S)CS (stereo not given) | inactive
3 | CCc1ncnc2cc(OC)c(OC)cc12 | inactive
4 | OCl | inactive
5 | CCN(CC)CC#CCOC(=O)C(O)(c1ccccc1)C1CCCCC1 (stereo not given) | inactive
6 | CC(C)(O/N=C(\C(=O)N[C@@H]1C(=O)N2C(C(=O)[O-])=C(C[n+]3ccccc3)CS[C@H]12)c1csc(N)n1)C(=O)O | inactive
7 | N[C@H](CO)C(=O)O | inactive
8 | C/C(=C\C(=O)OCCCCCCCCC(=O)O)C[C@@H]1OC[C@H](C[C@@H]2O[C@H]2[C@@H](C)[C@H](C)O)[C@@H](O)[C@H]1O | inactive
9 | CC(C)C[C@@H]1NC(=O)[C@H](CCCN)NC(=O)[C@H](C(C)C)NC(=O)[C@@H]2CCCN2C(=O)[C@@H](Cc2ccccc2)NC(=O)[C@H](CC(C)C)NC(=O)[C@H](CCCN)NC(=O)[C@H](C(C)C)NC(=O)[C@@H]2CCCN2C(=O)[C@@H](Cc2ccccc2)NC1=O (cyclo(V[Orn]L[dF]PV[Orn]L[dF]P)) | inactive
10 | CC(O)(c1ccc(Cl)cc1)c1ccc(Cl)cc1 | inactive
11 | NC(N)=NCCCCN=C(N)N | inactive
12 | Oc1ccc(Cl)c2c1CCC2 | inactive
13 | CCCCCCCCCCCC[n+]1ccc2ccccc2c1 | inactive
14 | CC1(C)CCC(NC(=O)[C@@H](N)CCC(=O)O)CC1 | inactive
15 | Cc1cc(-c2ccc(N=Nc3ccc4c(S(=O)(=O)O)cc(S(=O)(=O)O)c(N)c4c3O)c(C)c2)ccc1N=Nc1ccc2c(S(=O)(=O)O)cc(S(=O)(=O)O)c(N)c2c1O | inactive
16 | CNCCC=C1c2ccccc2CCc2ccccc21 | inactive
17 | NC(=O)[C@H]1O[C@@H](O)[C@H](O)[C@@H](O)[C@@H]1O | inactive
18 | CCC(=O)OC(OP(=O)(CCCCc1ccccc1)CC(=O)N1C[C@H](C2CCCCC2)C[C@H]1C(=O)O)C(C)C (stereo not given in full) | inactive
19 | c1ccc(-c2ccc(C(c3ccccc3)n3ccnc3)cc2)cc1 (stereo not given) | inactive
20 | CCCCCCCCCCCCCC(=O)OCC(COP(=O)([O-])OCC[N+](C)(C)C)OC(=O)CCCCCCCCCCCCC (stereo not given) | inactive

Row | SMILES | Potency
21 | CC(C)(Oc1ccc(C2CCCc3ccccc32)cc1)C(=O)O (stereo not given) | inactive
22 | NC(=S)NS(=O)(=O)c1ccc(N)cc1 | inactive
23 | CO/N=C(\C(=O)N[C@@H]1C(=O)N2C(C(=O)[O-])=C(C[n+]3ccc(N)n3CCO)CS[C@H]12)c1csc(N)n1 | inactive
24 | C[C@H](O)CN(C)C | inactive
25 | CC(=O)Oc1cc(C(F)(F)F)ccc1C(=O)O | inactive
26 | NC(=O)C1c2ccccc2CCc2ccccc21 | inactive
27 | C[C@@H]1C(=O)NC2=Nc3cccc(Cl)c3CN21 | inactive
28 | CCCCC[C@H](O)/C=C/[C@@H]1[C@@H](C/C=C\CCCC(=O)O)[C@@H](O)C[C@H]1O | inactive
29 | COc1ccc(/C=C/C(=O)O)cc1 | inactive
30 | CCCCCCCCCCCCCCCCC(C(=O)O)C(O)(CC(=O)O)C(=O)O (stereo not given) | inactive
31 | CCCCCCCCCC[N+](C)(CCCCCCCCCC)CCC[Si](OC)(OC)OC | inactive
32 | CC(C)CCC[C@@H](C)[C@H]1CC[C@H]2[C@@H]3CC=C4C[C@@H](O)CC[C@]4(C)[C@H]3CC[C@]12C | inactive
33 | CC1(C)C[C@@H]1C(=O)N/C(=C\CCCCSC[C@H](N)C(=O)O)C(=O)O | inactive
34 | CC(C)[C@H](NC(=O)[C@H](CC(=O)O)NC(=O)[C@H](CCCCN)NC(=O)[C@@H](N)CCCN=C(N)N)C(=O)N[C@@H](Cc1ccc(O)cc1)C(=O)O (H-RKDVY-OH) | inactive
35 | COC1=C(OC)C(=O)C(C/C=C(\C)CC/C=C(\C)CC/C=C(\C)CC/C=C(\C)CC/C=C(\C)CC/C=C(\C)CC/C=C(\C)CC/C=C(\C)CC/C=C(\C)CCC=C(C)C)=C(C)C1=O | inactive
36 | OCCCNc1ccccc1 | inactive
37 | OCC1(CO)COC(C(Cl)(Cl)Cl)OC1 | inactive
38 | CCN(CC)C(=O)c1cccnc1 | inactive
39 | CC1=C(/C=C/C(C)=C/C=C/C(C)=C/C=C/C=C(C)/C=C/C=C(C)/C=C/C2=C(C)CCCC2(C)C)C(C)(C)CCC1 | inactive
40 | CCCCCCCCCC(=O)NO | inactive
